Reference: PubChem BioAssay AID720550 (National Center for Advancing Translational Sciences (NCATS), 2013)
Results filed as inconclusive are left out. Values without a mark were called inactive. The source made the active and inactive calls. The call rests on the fitted dose curve; in most records, active means well fitted curve in the direction sought with a large enough effect; inconclusive means small, poorly fitted or top-dose-only effect, or another doubt; inactive means no such curve, though single readings can be large or run the other way.

test: qHTS for Inhibitors of Bloom's syndrome helicase (BLM): Thiazole Orange DNA Binding Counterscreen for SAR.; settings: fluorescence; Potency: Thiazole orange DNA displacement; series mostly up to 57.1 µM; activity change, negative = displacement: at the top concentration
Source text: Human RecQ DNA helicases participate in maintenance of genome stability and DNA repair. While other types of helicases have been explored as targets for drug development, members of the RecQ family have remained less well characterized. Mutations of the Bloom helicase gene have been associated with the rare human genetic disease called Bloom syndrome. […] Moreover, identified inhibitors can be used in cells and animal models to examine the consequences of inhibition on the survival of cancer cells where it has been shown that BLM plays an important role.
A fluorescence-based, biochemical assay in 1536 well format was developed to evaluate inhibition of BLM DNA unwinding activity. This assay was used to screen the MLPCN library. The resulting compounds were subjected to orthogonal and secondary biochemical assays to triage the initial hits, to classify compounds based on mode of action and to derive structure activity relationships (SARs) of candidate effectors. The Thiazole Orange (ThO) DNA binding (TO-binding) is used to eliminate inhibitors that operate via nonspecific DNA binding. This displacement assay is miniaturized for a 1536-well format and utilizes a ThO dye bound to unlabeled DNA. Inactivation or no significant activity is the desired outcome for this assay.
NIH Chemical Genomics Center [NCGC]
NIH Molecular Libraries Probe Centers Network [MLPCN]
Assay Submitter (PI): Opher Gileadi, Structural Genomics Consortium, University of Oxford, UK
Compounds were added to a 4 uL mixture of 50 nM DNA and 100 nM ThO via pintool transfer. The fluorescence signal (excitation 480 nm, emission 530 nm) was measured after 15 min incubation at room temperature using the ViewLux CCD imager.

Compound | activity change, negative = displacement | Potency
O=C(Nc1ccc2ccccc2c1)Nc1nnc(-c2ccc(F)cc2)s1 | -25.5% | 
O=C(Nc1ccc(Cl)c(Cl)c1)Nc1cccc(-c2ccncc2)n1 | -5.13% | 
O=c1c(Nc2ccc(Br)c(Br)c2)c(Nc2nnc(-c3ccncc3)s2)c1=O |  | 10.2 µM (active)
O=C(Nc1ccc(Cl)c(Cl)c1)Nc1nnc(-c2cccnc2)s1 | -0.0445% | 
O=C(Nc1ccc(Cl)c(Cl)c1)Nc1ccc(-c2ccncc2)s1 | -4.46% | 
Cc1cc(NC(=O)Nc2nnc(-c3cccnc3)s2)ccc1Cl |  | inactive
N#Cc1ccc(NC(=O)Nc2nnc(-c3ccncc3)s2)c(Cl)c1 | 24.2% | 
O=C(Nc1ccc2c(c1)OCCO2)Nc1nnc(-c2ccncc2)s1 | 88% | 
N#Cc1cc(NC(=O)Nc2nnc(-c3ccncc3)s2)ccc1Br | -29.5% | 
O=C(Nc1ccc(Cl)c([N+](=O)[O-])c1)Nc1cccc(-c2ccncc2)n1 | -18.5% | 
N/C(=N\c1nnc(-c2ccncc2)s1)Nc1ccc(Cl)c(Cl)c1 | 20.4% | 
CCOC(=O)c1cccc(NC(=O)Nc2nnc(-c3ccncc3)s2)c1 | 91.3% | 
O=C(Nc1nnc(-c2ccncc2)s1)Nc1cc(C(F)(F)F)ccc1F | 20% | 
CC(C)(C)c1cccc(NC(=O)Nc2nnc(-c3ccncc3)s2)c1 | -29.7% | 
O=C(Nc1ccc2ccccc2c1)Nc1nnc(C2CCCCC2)s1 | 199% | 
O=C(Nc1ccc(F)c(C(F)(F)F)c1)Nc1nnc(-c2ccncc2)o1 | -22.2% | 
O=C(Nc1ccc2sccc2c1)Nc1nnc(-c2cccnc2)s1 | 8.73% | 
O=C(Nc1ccccc1)Nc1nnc(-c2ccncc2)s1 | 4.99% | 
O=C(Cc1nnc(-c2ccncc2)s1)Nc1ccc(F)c(C(F)(F)F)c1 | 52.1% | 
S=C(Nc1ccc(Cl)c(Cl)c1)Nc1nnc(-c2ccncc2)o1 | -26.8% | 

Compound | activity change, negative = displacement | Potency
O=C(Nc1ccc2ccccc2c1)Nc1nnc(-c2ccccn2)s1 | -12% | 
O=C(Nc1ccc(-c2nc3ccccc3[nH]2)cc1)Nc1ccc2occc2c1 | 32.4% | 
CCCCCCNC(=O)Nc1nnc(-c2ccncc2)s1 | -0.682% | 
O=C(Nc1ccc2ccccc2c1)Nc1nnc(-c2ccccc2F)s1 | 2.78% | 
N/C(=N\c1nnc(-c2ccncc2)s1)Nc1ccc(F)c(C(F)(F)F)c1 |  | inactive
O=C(Nc1ccc(-c2nc3ccccc3[nH]2)cc1)Nc1ccc2c(c1)CCCO2 | 91.4% | 
Cc1cc(NC(=O)Nc2nnc(C3CCCCC3)s2)ccc1Br | 138% | 
O=c1c(Nc2ccc(Cl)c(Cl)c2)c(Nc2nnc(-c3ccncc3)s2)c1=O |  | 4.57 µM (active)
O=C(Nc1ccc2ccccc2c1)Nc1nnc(-c2ccccc2)s1 | 93% | 
O=C(Nc1ccc2ccccc2c1)Nc1nnc(-c2ccncc2)o1 | 1.59% | 
Cc1cc(NC(=O)Nc2nnc(-c3ccncc3)s2)ccc1F | -8.28% | 
Cc1cc(NC(=O)Nc2nnc(-c3ccncc3)s2)ccc1C#N | 12.5% | 
O=C(Nc1ccc(F)c(F)c1)Nc1nnc(-c2ccncc2)s1 | 3.39% | 
CC(C)(C)c1ccc(-c2nnc(NC(=O)Nc3ccc4ccccc4c3)s2)cc1 | 12.2% | 
O=C(Nc1nnc(-c2ccncc2)s1)Nc1ccc(Cl)cc1F | 61.6% | 
O=C(Nc1ccc(F)c(C(F)(F)F)c1)Nc1nnc(-c2ccncc2)s1 |  | inactive
Cc1cc(NC(=O)Nc2cccc(-c3ccncc3)n2)ccc1Br | 24.6% | 
CC(=O)c1cccc(NC(=O)Nc2nnc(-c3ccncc3)s2)c1 | 218% | 
COc1ccccc1CNC(=O)Nc1nnc(-c2ccncc2)s1 | 1.57% | 
O=C(Nc1nnc(-c2ccncc2)s1)NC12CC3CC(CC(C3)C1)C2 | 91.5% | 
